For twelve compounds, Potency results are on record in PubChem BioAssay (Tox21).

“And” between values parts separate entries of the source, which are not always exact repeats. Equal entries are not always repeated. Records with an inconclusive call do not appear. Some compounds were tested as several samples or in several runs, with calls that do not always agree. The source made the active and inactive calls. Unless noted, the call rests on the fitted dose curve; in most records, active means well fitted curve in the direction sought with a large enough effect in the repeat runs; inconclusive means weak or mixed curves; inactive means no such curve, though single readings can be large; an effect the other way counts as inactive or inconclusive.

A short description of test [1]: qHTS assay to identify small molecule agonists of the peroxisome proliferator-activated receptor delta (PPARd) signaling pathway - cell viability counter screen (AID 743211). Further: nearly all actives have a fitted effect of over 55% in size. Further: potency means the concentration at half of the fitted maximal effect. The gist of the method: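 In the same wells used for beta-lactamase reporter measurement, cytotoxicity is scored by CellTiter-Glo. HEK293H PPARd-bla cells receive compound for 17 h at 37C following a 5 h settling period.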
Background: qHTS replaces the single test concentration by a dilution series.

The nature of test [2]: qHTS assay to identify small molecule antagonists of the peroxisome proliferator-activated receptor delta (PPARd) signaling pathway - cell viability counter screen (AID 743213). Further: nearly all actives have a fitted effect of over 50% in size. Further: potency means the concentration at half of the fitted maximal effect. The gist of the method: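 Luminescence from CellTiter-Glo, added after the bla read and incubated 30 min at room temperature, gives viability of HEK293H PPARd-bla cells exposed to compounds for 17 h at 37 C with 300 nM L165041.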

Test [3] is described as follows: qHTS assay to identify small molecule agonists of the farnesoid-X-receptor (FXR) signaling pathway - cell viability counter screen (AID 743218). Further: nearly all actives have a fitted effect of over 45% in size. Further: potency means the concentration at half of the fitted maximal effect. The gist of the method: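 Readout: CellTiter-Glo luminescence, 30 min RT, multiplexed after the FXR-bla FRET reading. HEK 293T FXR-UAS-bla cells received compound 5 h post-plating and were incubated 16 h at 37 C.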
Test [4] can be described thus: qHTS assay to identify small molecule antagonists of the farnesoid-X-receptor (FXR) signaling pathway - cell viability counter screen (AID 743221; active means well fitted cell-killing curve with a large enough effect in the repeat runs, not every such curve was filed as active; further: nearly all actives have a fitted effect of over 50% in size; further: potency means the concentration at half of the fitted maximal effect). The gist of the method:
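Here viability was scored by luminescence after CellTiter-Glo addition to wells already read for beta-lactamase. Prior treatment: compound plus CDCA (50 uM final), 16 h, 37 C, HEK 293T FXR-bla cells.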

For test [5], the target named is Vitamin D3 receptor (Homo sapiens) (UniProt P11473). As to the kind of experiment: qHTS assay to identify small molecule agonists of the vitamin D receptor (VDR) signaling pathway (AID 743222; calls by dose curve). The gist of the method: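 Following 4 h attachment at 37C, VDR-bla cells (2,000 per well) received DMSO-dissolved compounds or controls. After 16 h incubation, LiveBLAzer B/G FRET substrate was added and fluorescence read 2 h later at room temperature.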

Test [6] can be described thus: qHTS assay to identify small molecule agonists of the vitamin D receptor (VDR) signaling pathway - cell viability counter screen (AID 743224). Further: nearly all actives have a fitted effect of over 50% in size. Further: potency means the concentration at half of the fitted maximal effect. Put shortly:
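In parallel with the bla FRET readout, cytotoxicity toward VDR-bla cells after 16 h compound exposure was assessed by CellTiter-Glo, with luminescence recorded after a 30 min room-temperature incubation.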

Test [7] can be described thus: qHTS assay to identify small molecule antagonists of the vitamin D receptor (VDR) signaling pathway - cell viability counter screen (AID 743225). Further: nearly all actives have a fitted effect of over 50% in size. Further: potency means the concentration at half of the fitted maximal effect. The gist of the method:
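Compounds were pinned onto VDR-bla HEK 293T cells together with 1-alpha,25-dihydroxyvitamin D3 at 3 nM final. After 16 h at 37C and 5% CO2 plus the reporter readout, cell viability was measured by CellTiter-Glo luminescence (30 min, room temperature).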

Test [8] in a line: qHTS assay to identify small molecule agonists of the NFkB signaling pathway - cell viability counter screen (AID 1159515; calls by dose curve; further: nearly all actives have a fitted effect of over 55% in size; further: potency means the concentration at half of the fitted maximal effect). Put shortly: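 Plate 2,000 NFkB-bla ME-180 cells/well; incubate overnight. Add compounds, 5 hr at 37 C. Add FRET substrate, 1.5 hr RT. Add CellTiter-Glo, 30 min RT; read luminescence.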
Test [9] is described as follows: qHTS assay to identify small molecule agonists of the endoplasmic reticulum stress response signaling pathway - cell viability counter screen (AID 1159517; calls by dose curve; further: nearly all actives have a fitted effect of over 50% in size; further: potency means the concentration at half of the fitted maximal effect). The gist of the method:
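Steps: seed 1,500 ESRE-bla HeLa cells per well; incubate overnight at 37 C, 5% CO2; add compounds in DMSO for 5 hr; run FRET substrate 2 hr RT; add CellTiter-Glo, wait 30 min, read luminescence.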

Test [10] can be described thus: qHTS assay to identify small molecule antagonists of the retinoid-related orphan receptor gamma (ROR-gamma) signaling pathway - cell viability counter screen (AID 1159520). Further: nearly all actives have a fitted effect of over 50% in size. Further: potency means the concentration at half of the fitted maximal effect. Put shortly: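 Tet-on ROR gamma CHO cells were given compounds for 2 hr, then doxycycline hyclate at 1 uM final, and incubated 16 hr at 37 C. Viability was measured as ATP content by CellTiter-Glo luminescence.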

The target in test [11] is Nuclear receptor ROR-gamma (Homo sapiens) (UniProt P51449). Description: qHTS assay to identify small molecule antagonists of the retinoid-related orphan receptor gamma (ROR-gamma) signaling pathway (AID 1159521; further: nearly all actives have a fitted effect of over 50% in size; further: potency means the concentration at half of the fitted maximal effect). The gist of the method:
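Test compounds were applied to Tet-on RORγ CHO cells 2 h ahead of doxycycline hyclate (1 uM final). Luciferase reporter activity was quantified by luminescence after 16 h at 37 C and 5% CO2.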

A short description of test [12]: qHTS assay to identify small molecule agonists of the AP-1 signaling pathway - cell viability counter screen (AID 1159525; calls by dose curve; further: nearly all actives have a fitted effect of over 55% in size; further: potency means the concentration at half of the fitted maximal effect). The gist of the method:
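Same-well cytotoxicity counter screen of the Tox21 10K library in ME-180 cells. The readout is ATP-dependent luminescence after 5 h compound treatment. Data are normalised to DMSO and tetra n-octyl ammonium bromide controls.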

Test [13] concerns the target Peroxisome proliferator-activated receptor delta (Homo sapiens) (UniProt Q03181). Description: qHTS assay to identify small molecule agonists of the peroxisome proliferator-activated receptor delta (PPARd) signaling pathway (AID 743212; calls by dose curve). Put shortly: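 Read-out: beta-lactamase FRET fluorescence after 2 h room-temperature incubation with LiveBLAzer B/G substrate. Cells were HEK293H carrying a UAS-bla reporter for PPARd, treated at 37 C with DMSO-dissolved compounds.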

Test [14] has the same target. Description: qHTS assay to identify small molecule antagonists of the peroxisome proliferator-activated receptor delta (PPARd) signaling pathway (AID 743215; active means well fitted inhibition curve with a large enough effect in the signal ratio in the repeat runs, not every such curve was filed as active; the % refers to the signal ratio;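 further: cells stimulated with agonist L165041 at 300 nM final during compound exposure; series mostly up to about 62 µM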). Put shortly: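 Fluorescence from cleaved LiveBLAzer B/G FRET substrate (2 h, room temperature) reports PPARd-driven beta-lactamase in HEK293H UAS-bla cells. Cells had been treated 17 h at 37 C with compound plus 300 nM final L165041.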

For test [15], the target named is Bile acid receptor (Homo sapiens) (UniProt Q96RI1). Description: qHTS assay to identify small molecule agonists of the farnesoid-X-receptor (FXR) signaling pathway (AID 743220; active means well fitted activation curve with a large enough effect in the signal ratio in the repeat runs, not every such curve was filed as active; the % refers to the signal ratio). Put shortly: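 FXR-UAS-bla HEK 293T cells carrying a UAS-driven beta-lactamase reporter were plated for 5 h at 37C/5% CO2, then exposed to DMSO-dissolved Tox21 10K compounds for 16 h at 37C. A LiveBLAzer B/G FRET substrate was loaded for 2 h at room temperature before fluorescence reading.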

Test [16] has as its target Vitamin D3 receptor (Homo sapiens) (UniProt P11473). As to the kind of experiment: qHTS assay to identify small molecule antagonists of the vitamin D receptor (VDR) signaling pathway (AID 743223; active means well fitted inhibition curve with a large enough effect in the signal ratio in the repeat runs, not every such curve was filed as active; the % refers to the signal ratio). Put shortly:
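Inhibition of agonist-driven VDR signalling is scored in VDR-bla cells: 3 nM final 1alpha,25-dihydroxyvitamin D3 plus compound, 16 h at 37C, then beta-lactamase detection by FRET substrate fluorescence after 2 h.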

Test [17] can be described thus: qHTS assay to identify small molecule agonists of the AP-1 signaling pathway (AID 1159526; calls by dose curve).
The target of test [18] is Bile acid receptor (Homo sapiens) (UniProt Q96RI1). Description: qHTS assay to identify small molecule antagonists of the farnesoid-X-receptor (FXR) signaling pathway (AID 743217; active means well fitted inhibition curve with a large enough effect in the signal ratio in the repeat runs, not every such curve was filed as active; the % refers to the signal ratio). The gist of the method: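 FRET fluorescence after 2 h room-temperature LiveBLAzer loading gives the readout. Prior step: FXR-bla HEK 293T cells, seeded and incubated 5 h, received test compounds plus 50 uM final CDCA for 16 h at 37 °C.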

A short description of test [19]: qHTS assay to identify small molecule agonists of the endoplasmic reticulum stress response signaling pathway (AID 1159516; active means well fitted activation curve with a large enough effect in the signal ratio in the repeat runs, not every such curve was filed as active; the % refers to the signal ratio). The gist of the method: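 Beta-lactamase expression from the ER stress response element in HeLa reporter cells is quantified with the LiveBLAzer B/G FRET substrate, read at 405 nm excitation after 2 hr at room temperature, following 5 hr compound treatment at 37 C.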

The target in test [20] is Retinoic acid receptor RXR-alpha (Homo sapiens) (UniProt P19793). As to the kind of experiment: qHTS assay to identify small molecule agonists of the RXR signaling pathway (AID 1159527; calls by dose curve; further: nearly all actives have a fitted effect of over 35% in size). Put shortly:
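Using 9-cis retinoic acid as the reference agonist, chemicals were tested in HEK 293T cells […] for 16 hr; substrate loading lasted 2 hr at room temperature.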

Sequence of Bile acid receptor (Homo sapiens) (Q96RI1 whole entry, looked up): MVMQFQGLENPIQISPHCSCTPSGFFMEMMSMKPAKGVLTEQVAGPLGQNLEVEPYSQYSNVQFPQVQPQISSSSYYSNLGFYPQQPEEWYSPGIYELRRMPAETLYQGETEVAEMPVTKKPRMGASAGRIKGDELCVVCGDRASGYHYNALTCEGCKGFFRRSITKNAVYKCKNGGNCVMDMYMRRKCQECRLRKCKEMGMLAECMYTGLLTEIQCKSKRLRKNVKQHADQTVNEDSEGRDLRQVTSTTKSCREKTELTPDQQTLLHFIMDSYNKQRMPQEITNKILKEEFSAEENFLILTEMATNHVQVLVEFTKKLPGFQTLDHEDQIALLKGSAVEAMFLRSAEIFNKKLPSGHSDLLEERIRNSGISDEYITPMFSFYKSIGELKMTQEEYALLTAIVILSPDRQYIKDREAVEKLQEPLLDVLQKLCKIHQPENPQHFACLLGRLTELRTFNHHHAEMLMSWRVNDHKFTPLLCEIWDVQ
Sequence of Vitamin D3 receptor (Homo sapiens) (P11473 whole entry, looked up): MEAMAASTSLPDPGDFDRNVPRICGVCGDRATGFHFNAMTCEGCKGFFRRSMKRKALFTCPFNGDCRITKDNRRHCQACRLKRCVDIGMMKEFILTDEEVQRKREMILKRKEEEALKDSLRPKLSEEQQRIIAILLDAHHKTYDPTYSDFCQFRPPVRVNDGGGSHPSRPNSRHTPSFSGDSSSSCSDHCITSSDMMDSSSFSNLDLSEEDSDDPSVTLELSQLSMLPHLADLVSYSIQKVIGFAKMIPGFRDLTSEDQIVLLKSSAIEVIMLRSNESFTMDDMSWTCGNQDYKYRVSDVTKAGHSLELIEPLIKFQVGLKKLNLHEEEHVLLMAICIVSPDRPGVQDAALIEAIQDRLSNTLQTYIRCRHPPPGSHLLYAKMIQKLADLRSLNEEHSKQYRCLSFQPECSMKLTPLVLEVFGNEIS
Sequence of Peroxisome proliferator-activated receptor delta (Homo sapiens) (Q03181 whole entry, looked up): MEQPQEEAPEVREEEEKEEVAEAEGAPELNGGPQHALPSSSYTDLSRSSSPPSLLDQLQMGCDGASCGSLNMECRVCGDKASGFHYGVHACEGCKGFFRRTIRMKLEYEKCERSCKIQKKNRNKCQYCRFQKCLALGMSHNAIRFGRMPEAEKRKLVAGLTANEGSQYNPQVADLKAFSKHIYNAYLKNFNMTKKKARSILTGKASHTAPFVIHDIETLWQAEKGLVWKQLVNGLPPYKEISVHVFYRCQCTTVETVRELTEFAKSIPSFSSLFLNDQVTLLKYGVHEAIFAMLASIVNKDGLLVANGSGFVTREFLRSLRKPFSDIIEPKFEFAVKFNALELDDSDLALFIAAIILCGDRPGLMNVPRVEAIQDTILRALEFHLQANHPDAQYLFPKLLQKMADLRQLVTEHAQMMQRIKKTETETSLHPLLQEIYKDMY
Sequence of Retinoic acid receptor RXR-alpha (Homo sapiens) (P19793 whole entry, looked up): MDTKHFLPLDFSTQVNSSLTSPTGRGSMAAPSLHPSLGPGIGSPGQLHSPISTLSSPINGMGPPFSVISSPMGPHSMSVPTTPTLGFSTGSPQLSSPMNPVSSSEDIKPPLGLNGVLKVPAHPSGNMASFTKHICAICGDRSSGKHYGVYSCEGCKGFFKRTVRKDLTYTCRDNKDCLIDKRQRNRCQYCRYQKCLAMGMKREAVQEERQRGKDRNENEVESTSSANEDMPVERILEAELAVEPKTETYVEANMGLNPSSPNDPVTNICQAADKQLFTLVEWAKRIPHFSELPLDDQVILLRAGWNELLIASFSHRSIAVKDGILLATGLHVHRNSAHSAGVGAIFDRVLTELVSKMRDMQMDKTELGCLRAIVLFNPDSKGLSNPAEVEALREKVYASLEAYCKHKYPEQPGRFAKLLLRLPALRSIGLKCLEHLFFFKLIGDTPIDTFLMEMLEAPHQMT

In the case of `CCN(CC)C(=S)S`, the Potency in [1] was 13.9 µM (active) and 3.87 µM (active) and 4.9 µM (active); in test [2] it was “inactive and 6.13 µM (active) and 3.47 µM (active)”; in [3], 12.4 µM (active); in test [4] it was 22.1 µM (active) and 4.87 µM (active) and 7.76 µM (active); in test [6], 4.87 µM (active) and 6.92 µM (active); in test [8], 13.8 µM (active). Also, the Potency was 27.5 µM (active) and 9.63 µM (active) and 12.2 µM (active) in [11]; 38.7 µM (active) in [12]. Moreover, the Potency result in [5], in test [7], in test [9] and in test [10] was “inactive” in each case.
Take `CCOP(=O)(OCC)Oc1nc(Cl)c(Cl)cc1Cl`: the values for the Potency in [1], in test [6] and in test [11] were 38.7 µM (active), 4.34 µM (active) and 48.3 µM (active), respectively. The Potency result in test [5], in [8], in [9] and in [12] was “inactive” in each case.
As for `N#Cc1c2ccccc2cc2ccccc12`, the Potency result in test [4], in test [6], in [8], in test [9], in test [10] and in test [12] was “inactive” each time.
Take `CCCCc1ccccc1`: the Potency entry in [1], in [13], in test [2], in [14], in [3] and in [15] was “inactive” in each case. Besides, the Potency entry in [4], in test [16], in test [7], in test [8], in test [9] and in [11] was “inactive” in each case. Besides, the Potency entry in test [12] was “inactive”.
Turning to `C=C(C)C(=O)[O][Sn]([CH2]CCC)([CH2]CCC)[CH2]CCC`, the Potency in test [1] is 0.871 µM (active); in test [2], 1.55 µM (active); in test [3], 0.616 µM (active); in test [4], 0.977 µM (active); in test [7] it was 1.95 µM (active); in test [8], 0.436 µM (active). Moreover, the Potency was 0.692 µM (active) in test [9], 1.37 µM (active) in test [10], 0.306 µM (active) in [11] and 0.977 µM (active) in test [12]. Moreover, the Potency entry in test [5] was “inactive”.
On to `CC(C)N(C(=O)CCl)c1ccccc1`, for which the Potency in test [1] was 49 µM (active) and 43.6 µM (active). Also, the Potency result in [4], in test [5], in test [6], in test [7], in [8] and in test [9] was “inactive” throughout. The Potency result in test [12] and in test [17] was “inactive” in each case.
Consider `N#CC(C#N)=NNc1cccc(Cl)c1`, for which the Potency in test [1] was 8.71 µM (active); in [2], 8.71 µM (active); in test [3], 5.49 µM (active); in test [4], 6.92 µM (active); in [6] it was 6.92 µM (active); in test [7], 8.71 µM (active). Moreover, the Potency is 2.73 µM (active) in test [10] and 0.486 µM (active) in test [11]. Further, the Potency result in [8], in [9] and in test [12] was “inactive” each time.
For `N#CSCc1ccccc1`, the Potency result in test [1], in [13], in test [2], in test [18], in [3] and in test [5] was “inactive” in each case. Moreover, the Potency entry in test [16], in test [6], in [7], in [19], in [9] and in [10] was “inactive” throughout. The Potency result in [12], in test [17] and in test [20] was “inactive” in each case.
With `CCOP(=O)(OCC)Oc1cc(C)nc(C(C)C)n1`, the Potency result in test [1], in [13], in test [2], in [14], in test [18] and in test [3] was “inactive” in each case. For the same compound, the Potency entry in test [4], in test [6], in test [7], in [9], in test [10] and in test [11] was “inactive” each time. For the same compound, the Potency entry in test [12], in [17] and in test [20] was “inactive” throughout.
Take `O=[N+]([O-])c1cc(C(F)(F)F)c(Cl)c([N+](=O)[O-])c1Nc1ncc(C(F)(F)F)cc1Cl`: the Potency in [1] was 8.71 µM (active); in test [2], 6.16 µM (active); in test [3] it was 15.5 µM (active); in test [4], 21.9 µM (active); in test [6] it was 4.9 µM (active); in test [7], 6.92 µM (active). The Potency is 12.3 µM (active) in test [9], 4.86 µM (active) in [10], 1.37 µM (active) in test [11] and 11 µM (active) in test [12].
Take `CN1CCc2cc(Cl)c(O)cc2[C@H]2c3ccccc3CC[C@@H]21`: the Potency entry in [13], in [14], in test [15], in test [4], in [6] and in [7] was “inactive” in each case. Further, the Potency entry in test [19], in test [9], in [12] and in [17] was “inactive” throughout.
Take `CCOP(=O)(Sc1ccccc1)Sc1ccccc1`: the Potency entry in [1], in test [13], in test [2], in test [14], in [18] and in test [5] was “inactive” in each case. For the same compound, the Potency result in test [16], in test [6], in test [7], in [19], in test [9] and in test [12] was “inactive” in each case.
